Measurements from PubChem BioAssay.

test: Plasmodium falciparum growth inhibition, primary screen, strain 3D7, DAPI fluorescence, 100 nL (AID 1184);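 also: parasites grown inside human red blood cells in medium with human serum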; settings: P. falciparum 3D7 growth, 3 d, higher = more signal

| SMILES | z-score |
| --- | --- |
| O=C(C1N=C(c2ccc(OCCCO)cc2)N(c2ccccc2)O1)N1CCOCC1 (centres undefined) | -0.277 |
| CC(C)N1C(=O)c2ccccc2[C@](C)(C(=O)NCc2ccccc2)[C@@H]1c1ccc(CO)cc1 | -0.771 |
| COCCn1c(C(=O)N2CCCC2)cc2c1C[C@H]1CN(C(=O)c3ccccc3)[C@@](Cc3ccc(F)cc3)(C(=O)OC)[C@@H]21 | -1.01 |
| C=C(/C(=C/C[C@@H](OC(C)=O)c1ccc(OCCO)cc1)c1cnc2ccccc2c1)C(C)C | -3 |
| [N-]=[N+]=NCc1ccccc1C[C@]1(C(=O)N2CCOCC2)N=C(c2ccc(OCCCO)cc2)O[C@H]1c1ccccc1N=[N+]=[N-] | -2.6 |
| CC(=O)NCCCC[C@@H]1NC(=O)[C@@H]2C[C@H](C(=O)NCCCCCCNC(=O)CS)[C@H](c3cccc(OCCO)c3)N2C1=O | -0.523 |
| C=CCOC(=O)[C@@H]1[C@H]2C(=O)O[C@H](c3ccccc3)[C@H](c3ccccc3)N2[C@H](c2ccc(OCCOC(=O)[C@@H]3C[C@@H]4C(=O)N[C@@H](CCCC[N+](C)(C)C)C(=O)N4[C@@H]3c3cccc(OCCO)c3)cc2)[C@@]12C(=O)Nc1ccc(I)cc12 | 0.0875 |
| CC(C)C[C@H]1NC(=O)[C@@]23C(=O)N[C@@H](Cc4ccccc4)C2[C@H](C)[C@@]2(C)O[C@H]2C3/C=C/C/C=C\CNC(=O)[C@H](Cc2ccccc2)NC1=O (some centres undefined) | -1.45 |
| C=CCN1C(=O)[C@]2(O[C@H](CCO)[C@@H]([Si](C)(C)c3ccc(OC)cc3)[C@@H]2C)c2cc(N3C(=O)c4cccc5cccc3c45)ccc21 | -2.74 |
